Measured values published in ChEMBL document CHEMBL3988442, “University of Dundee, Small-Polar-MMV Screening Library” (2021).
The whole screen tested about 48,000 compounds, of which about 13,000 (27%) showed an effect of 50% or more. This is one part of the list.

System: Wolbachia pipientis
Test: Anti-Wolbachia Cell-Based Screen
Type: functional
Design: scale not given: in the data most compounds retested in dose-response had high values
Settings: 5 µM

| SMILES | Percent Effect |
| --- | --- |
| O=C(O)C(F)(F)F.O=C(O)C(F)(F)F.O=C(c1ccccn1)N1Cc2nccn2CC(CN2CCOCC2)C1 (stereo not given) | -3.585% |
| Cc1ccc(CN2CCC3(CC2)CN(C(=O)c2cnccn2)CCO3)o1.O=C(O)C(F)(F)F | 98.59% |
| CCc1nc2n(n1)CC(NCc1nc(-c3cccnc3)no1)CC2 (stereo not given) | -12.29% |
| CNC(=O)NCC1CCC2(CCN(C(=O)c3ccccc3)CC2)CO1 (stereo not given) | 108.3% |
| CC(=O)N1CCCN(C(=O)c2ccn(-c3cccc(Cl)c3)n2)CC1 | 4.023% |
| COc1ncc(NS(=O)(=O)c2ccc(OC)c(C)c2)c(OC)n1 | -43.62% |
| COc1coc(C(=O)Nc2nc(-c3ccccn3)cs2)cc1=O | 131% |
| CCN(CC1CN(Cc2ncc[nH]2)CCO1)c1cccnn1 (stereo not given) | 4.051% |
| COc1ncccc1CNCc1c(C)nn(C)c1N1CCOCC1 | 134% |
| OC[C@@H](O)CN(CCC(F)(F)F)c1ncc(Br)cn1 | 8.436% |
| Cc1cccnc1C(NC(=O)CNC(=O)c1ccoc1C)C(C)C (stereo not given) | -9.405% |
| c1ccc(Cn2cccn2)c(CN2CCCCC2CCn2ccnc2)c1 (stereo not given) | -5.854% |
| CCO[C@H]1CC[C@H]2[C@H]1OCCN2C(=O)COc1ccccc1 | 74.73% |
| CC(C)N1CCC(NC(=O)NC2CCOc3ccc(Br)cc32)CC1 (stereo not given) | 4.745% |
| CCOCC1CN(CCOc2ccc(Cl)cc2)Cc2c1cnn2C.O=C(O)C(F)(F)F.O=C(O)C(F)(F)F (stereo not given) | -5.642% |
| CC1CCCN(Cc2c(C3CCOCC3)[nH]c3ncccc23)C1 (stereo not given) | -13.09% |
| COc1cccc(-c2n[nH]c3c2CN(C(=O)c2ccncc2)CC3)c1 | -11.9% |
| Cc1ccc(CC(=O)N2CCCCC2Cn2cccn2)cn1 (stereo not given) | 89.03% |
| O=C(Nc1ccccc1Cn1cncn1)C1CCN(C2CCCCC2)C1 (stereo not given) | -3.545% |
| CC(C)CN1Cc2cccc(NC(=O)Cc3ccon3)c2C1 | -9.701% |
| COc1cc(NC(=O)N(C)Cc2ccc(Br)o2)ncn1 | 1.624% |
| CCn1ncc2c1CCCC2NCc1cscn1 (stereo not given) | -5.451% |
| Cc1ccc(Cc2cnc(NC(=O)C3CNC(=O)N3)s2)cc1F (stereo not given) | 1.212% |
| Cc1ccc(C(=O)NC2CCN(C(C)C)C2)c(=O)[nH]1 (stereo not given) | 89.09% |
| Cc1nnc(NC(=O)N2CCC(N3CCCCC3)CC2)s1 | 6.357% |
| COCCNC(=O)Cn1cc2c(n1)c(C)nn2C(C)C | 92.82% |
| CC(C)(C)c1cn2nc(N3CCC[C@@H]3CO)sc2n1 | -4.736% |

| SMILES | Percent Effect |
| --- | --- |
| CC(NCc1c(C(C)C)nn(C)c1N(C)C)C(=O)NC1CCCC1.Cl (stereo not given) | -15.88% |
| Fc1ccc(C2(NCc3ccccc3)CCOCC2)cc1 | -10.48% |
| CCCN1C[C@H]2CC[C@@H]1CN(C(=O)c1ccc(N(C)CCO)cc1)C2 | -0.2946% |
| COc1ccc(NC(=O)NCC(C)N2CCc3ccccc32)cc1 (stereo not given) | 6.782% |
| Cc1cccc(-c2cccc(CC3(C(=O)O)CCOCC3)c2)c1 | 103% |
| Cn1cc(Br)c(=O)c(NS(=O)(=O)c2ccc(F)cc2)c1 | -3.18% |
| Cc1ccc(NC2CCN(C(=O)CCNS(C)(=O)=O)CC2)nn1 | -0.08742% |
| N[C@@H]1CC[C@H](C(=O)NCc2ccc3nonc3c2)C1 | -14.66% |
| CCN(CC1CCCO1)S(=O)(=O)c1cc(NC(C)=O)ccc1C (stereo not given) | -4.974% |
| CNC(=O)[C@H]1C[C@@H]2CN(C(=O)c3ccsc3)C[C@@H]2N1S(C)(=O)=O | 104.8% |
| CNC(=O)C1CN(C(=O)c2cccnc2)CCN(S(C)(=O)=O)C1 (stereo not given) | 102.1% |
| CC(C)OCc1nn(CC2CC2)c2c1CN(Cc1ccco1)CC2.O=C(O)C(F)(F)F | 3.908% |
| CN(Cc1ccccc1F)C(=O)COC(=O)c1cc(Cl)c[nH]1 | 87.09% |
| N#Cc1cccc(NC(=O)N[C@H](CO)Cc2ccc(O)cc2)c1 | -17.39% |
| Cc1ccc(C(=O)N2C[C@@H]3CCN(c4cccnc4)C[C@@H]3C2)cn1.O=C(O)C(F)(F)F | 4.1% |
| Cc1cccnc1CN(C)CC1(O)CCCN(CC2CCCCC2)C1=O (stereo not given) | 93.19% |
| CSCC(=O)N[C@H]1CN(CC2CCOCC2)C[C@@H]1c1ccccc1 | 6.905% |
| Cc1nn(C)cc1NC(=O)CC1CCN(C(=O)Cc2ccccc2)CC1 | 152.2% |
| Cc1ccc(C(=O)O)cc1S(=O)(=O)Nc1nn(-c2ccccc2)cc1C | -18.22% |
| CCCc1nc(C)c(C(=O)NS(=O)(=O)c2ccc(C#N)cc2)s1 | 11.71% |
| Cc1ncc(Cl)c(C(=O)N2CC(=O)N(C)c3ccccc32)n1 | -4.054% |
| Cc1cc(C)c(CNC(=O)N2CCCC2c2ccc(F)cc2)c(=O)[nH]1 (stereo not given) | 86.68% |
| CC(C)N(C)Cc1nnc2n1CCCN(C(=O)c1ccco1)C2 | 10.89% |
| COC(=O)CC1CN(Cc2c(Cl)ccc3cccnc23)CCO1 (stereo not given) | -2.588% |
| Cc1ccc2nc(C3CCCN(Cc4ccccc4)C3)nc(O)c2c1 (stereo not given) | 104.3% |
| COCc1noc(CCNC(=O)c2cc(C)c(C)[nH]c2=O)n1 | 20.99% |
| Cn1cc(CNC(=O)C2CCCN(Cc3cccc(F)c3)C2)cn1 (stereo not given) | -5.601% |

| SMILES | Percent Effect |
| --- | --- |
| Cc1c[nH]c(C2CCCN(C(=O)CCc3c(C)n[nH]c3C)C2)n1 (stereo not given) | 139.5% |
| CN(C)CC1CN(C(=O)CCc2ccccc2)Cc2nccn2C1.O=C(O)C(F)(F)F (stereo not given) | 96.55% |
| CCCn1cnnc1CNC1CCCC1 | -7.935% |
| COCCNC(=O)Cn1cc2c(n1)c(C)nn2C | 124.1% |
| COc1ccc(-n2ncc(C(C)NC3Cc4ccccc4C3)c2C)cc1 (stereo not given) | 4.346% |
| CCn1cc(C2CCN(Cc3ccnc(N(C)C)c3)CC2)cn1 | -12.62% |
| CC(=O)c1ccccc1NC(=O)CCN1CCSCC1 | -1.71% |
| CCOc1ccnc(N2CCN(C(=O)CCc3ccsc3)CC2)n1 | 8.96% |
| O=C(c1cn2cc(Cl)ccc2n1)N1CCC(CCn2cccn2)CC1 | 2.946% |
| CCc1nc(CN2CCN(C(=O)c3cnccn3)CC2)cs1 | -1.168% |
| O=C(c1nc2c(s1)CCCN2CC1CC1)N1CCCC1 | 21.73% |
| COC(=O)CCNC(=O)c1ccc(OCc2ccccc2)nc1 | 0.7688% |
| Cc1nc(C)n(CC2CN(CC(=O)Nc3cccnc3)CCO2)n1 (stereo not given) | 9.573% |
| O=C(c1ccncc1F)N1CCOC(c2cccc(O)c2)C1 (stereo not given) | -9.281% |
| CN(C)CCN1CCOCC2(C1)CN(Cc1nccs1)CCO2.O=C(O)C(F)(F)F.O=C(O)C(F)(F)F.O=C(O)C(F)(F)F (stereo not given) | -2.784% |
| CN1[C@H](Cn2cncn2)C[C@@H]2CN(Cc3ccsc3)CC[C@@H]21.O=C(O)C(F)(F)F.O=C(O)C(F)(F)F | -21.59% |
| Cc1noc(C)c1CN1CCC2(CC1)NC(=O)CC2c1ccccc1.O=C(O)C(F)(F)F (stereo not given) | 92.37% |
| O=C(O)C(F)(F)F.O=C(c1ccncc1F)N1Cc2nc(COCC3CC3)oc2C1 | 11.83% |
| Cn1cc(CN2CCC[C@]3(C[C@H](Oc4ncccc4F)CO3)C2)cn1.O=C(O)C(F)(F)F.O=C(O)C(F)(F)F | 108.2% |
| COc1ccccc1CN1C(=O)O[C@@H]2CN(c3nc(C)cnc3C)C[C@@H]21 | -4.864% |
| O=C(Nc1ccc(CC(=O)N2CCSCC2)cc1)NC1CCCC1 | -7.412% |
| Cc1ncnc2c1CCN(C(=O)c1cnccn1)CC2 | 1.422% |
| N#Cc1ccc2c(c1)CN(C(=O)C1CC=CC1)C2c1cnco1 (stereo not given) | -2.479% |
| O=C(c1ccsc1)N1CCc2c(CNc3nccs3)n[nH]c2C1 | -7.215% |
| Cc1ccc(C2NC(=O)c3cc(C(C)C)sc3N2)cc1 (stereo not given) | 93.7% |
| COc1cc(C)nc(N2CCN(C(=O)CN(C)C3CC3)CC2)n1 | -6.068% |
| CCc1nc(CN(C)C(=O)C2CC(=O)N(c3cccc(O)c3)C2)no1 (stereo not given) | 15.35% |

| SMILES | Percent Effect |
| --- | --- |
| CN(Cc1ccsc1)C(=O)Nc1ccc(S(=O)(=O)N(C)C)cc1 | 5.237% |
| CN1CCc2cc(C(=O)N(C)C)c(NCC3CC3)nc2CC1.O=C(O)C(F)(F)F.O=C(O)C(F)(F)F | 92.24% |
| CN(C)c1ncccc1CNS(=O)(=O)c1cc(F)cc(F)c1 | 128.3% |
| CC(C)N1CCCC2(CCN(C(=O)CCCn3ccnc3)C2)C1=O (stereo not given) | -2.08% |
| Cc1nc(CN2CCC23CCN(C(=O)c2ccco2)CC3)cs1 | 98.46% |
| CS(=O)(=O)N1CC[C@]2(C[C@H](Oc3ccccn3)CO2)C1.O=C(O)C(F)(F)F | 1.633% |
| Cc1ccc(OC2(C(=O)O)CCN(C(=O)c3ccsc3)CC2)cn1 | -3.963% |
| CCc1csc(CNC(=O)C(CC)n2cccn2)n1 (stereo not given) | -1.307% |
| CC(C(=O)Nc1ccnn1C(C)C)N1CCN(Cc2ccccc2)CC1 (stereo not given) | -23.16% |
| CC(NC(=O)Cn1cccn1)c1ccc2c(c1)OCCO2 (stereo not given) | 96.81% |
| Cc1cc(CN2CCc3nc(N4CCOCC4)nc(O)c3CC2)c(C)s1 | 112.9% |
| Cc1nc(C)n(CC2CCCN2CC(=O)Nc2ccnn2C(C)C)n1 (stereo not given) | -5.093% |
| CNCc1n[nH]c(=O)n1-c1ccccc1Oc1ccccc1 | -7.871% |
| COc1ccc(C2=CCN(C(=O)C3CCCN(C(C)=O)C3)CC2)cc1 (stereo not given) | 109.7% |
| CC(C)CNC(=O)c1ccc2nnc(C3CCN(S(C)(=O)=O)C3)n2c1 (stereo not given) | -4.952% |
| NC(=O)c1csc(N2C[C@@H](CN3CCCCC3)[C@@H](CO)C2)n1 | 104.1% |
| Cc1ccc(CNC2(Cc3cc(C(C)(C)O)on3)COC2)o1 | -11.3% |
| COC(=O)C1CCCN1C(=O)c1cc(CC(C)C)no1 (stereo not given) | -6% |
| Cc1nc(CCN(C)C(=O)CN2CCCCCC2)no1 | 5.465% |
| CCC1(CO)CCCN(C(=O)c2ccc(N3CCN(C)CC3)cc2)C1 (stereo not given) | -10.61% |
| O=C(c1[nH]nc2c1CCCC2)N1CCC(OCCN2CCCCC2)C1 (stereo not given) | 5.05% |
| Cc1n[nH]c(C)c1CNC(=O)c1cn(CCC2CCCCN2)nn1 (stereo not given) | -13.81% |
| Cc1ccc(CN2CCC3(CC2)CC(NC(=O)c2ccccn2)CO3)o1 (stereo not given) | -7.485% |
| CCCN1CCC(NC(=O)c2ccc(F)cc2I)CC1 | 3.516% |
